# aSyn UTR act – Activators via SNCA 5'UTR binding, MLPCN; alpha-synuclein 5'UTR reporter, activators screen; activity score, % (tested at 7.5 µM), hits read low; 7.1% of 300,000 active; AID 1814; in the data active = activity score below about -60%
# * marks the source's active call; other numbers are inactive results. These entries were drawn from the full list.
SMILES,aSyn UTR act
Cc1ccc(Nc2nnc(-c3ccccc3N)o2)cc1C,-134.9*
Cc1ccc(-c2nc(N)n(C(=O)c3cccnc3)n2)cc1,-77.0*
Cc1ccc(-n2ncc3c(SCc4cccc(C)c4)ncnc32)cc1,-90.1*
CC(=O)Nc1ccc2nc(NC(=O)c3cccnc3)sc2c1,-91.6*
Cc1csc(N/N=C/c2ccc([N+](=O)[O-])cc2)n1,-147.5*
CCc1cccc2c(=O)c(C(=O)N3CCCCCC3)c[nH]c12,-77.7*
CC(=O)Nc1cccc(-c2nc3ccccc3s2)c1,-132.9*
CC(=O)c1ccc(NC(=O)CCc2nnc3ccc(N4CCCC4)nn23)cc1,-95.1*
COc1ccc(-c2nc(CS(=O)CC(=O)NCCCN3CCCC(C)C3)c(C)o2)cc1OC (stereo unspecified),-101.0*
Nc1n[nH]c2ccccc12,-61.6*
CCOc1ccc(-c2noc(-c3cccnc3)n2)cc1OC,-94.8*
Fc1ccc2nc(Nc3nc4cc5c(cc4s3)OCCO5)sc2c1,-127.5*
O=C(c1cc2ccccc2oc1=O)N(c1ccccc1)C1C=CS(=O)(=O)C1 (stereo unspecified),-102.4*
CS/C(N)=N/N=C/c1cc(C)ccc1O,-93.9*
CN(Cc1ccsc1)C(=O)CCc1nnc(CCCc2ccccc2)o1,-118.6*
CCCNC(=O)C(=O)Nc1ccc2c(c1)N(S(=O)(=O)c1cccs1)CCC2,-79.4*
CN1CCN(Cc2nc(N)nc(Nc3ccc4c(c3)OCCO4)n2)CC1,-90.7*
Cc1ccc(C)c(-c2nc3ccc(N)cc3[nH]2)c1,-64.2*
O=C(CNC(=O)c1ccco1)Nc1ccc(Br)cc1,-141.6*
CCOC(=O)C1CCN(C(=O)/C=C/c2ccccc2)CC1,-139.2*
CCCC(=O)Nc1nc2ccc(C(=O)OCC)cc2s1,-135.8*
Cc1cccc(NC(=O)c2cnn(-c3ccccc3)c2C)c1C,-128.8*
Cc1cc(/C=N/Nc2ccc([N+](=O)[O-])cn2)c(C)n1-c1ccccc1,-136.6*
CCCOC(=O)c1ccc(NC(=O)C2C3CCC(C3)C2C(=O)O)cc1 (stereo unspecified),-85.3*
O=c1c(O)c(-c2ccc3c(c2)OCO3)oc2ccccc12,-132.9*
SMILES,aSyn UTR act
O=C(Nc1ccc(F)cc1F)c1csc(-c2cccs2)n1,-270.1*
CCOC(=O)c1cnc2c(-c3ccc(Cl)cc3)cnn2c1C,-97.6*
Cc1cc(SCC(=O)c2ccccc2)nc(=O)[nH]1,-106.7*
CCN(CC)c1ccc(NC(=S)NC(=O)C2CCC2)cc1,-63.6*
CC(=O)N/C(=N\c1nc(C)cc(C)n1)Nc1ccc2ccccc2c1,-166.5*
COc1cc(NC(=O)C(C)C)ccc1NC(=O)c1cc2ccccc2o1,-166.3*
CCCOc1ccc(/C(O)=C2/C(=O)C(=O)N(CCCn3ccnc3)C2c2ccc(C)o2)cc1 (stereo unspecified),-75.8*
Cc1cccc(NC(=O)c2ccc(-c3ccccc3[N+](=O)[O-])o2)c1,-85.4*
CC(C)(C)c1ccc(C(=O)NCc2ccc(Cl)cc2)cc1,-75.5*
COc1ccccc1NC(=O)Cn1c(CN2CCCCC2)nc2ccccc2c1=O,-63.4*
c1ccc(-c2csc(Nc3ccccn3)n2)cc1,-107.3*
CCCCCOc1ccc(Cl)cc1CN1CCOCC1,-77.5*
c1coc(C2Nc3ccccc3-c3nc4ccccc4n32)c1 (stereo unspecified),-92.5*
S=C(NCCc1ccccc1)Nc1ccc(Cl)cc1,-135.0*
Fc1ccccc1C1CCN(Cc2nc(CC3CC3)no2)C1 (stereo unspecified),-81.5*
O=S(=O)(Cc1noc(-c2ccccc2Cl)n1)c1ccccn1,-70.4*
COc1cccc(-c2csc(NC(=O)Nc3ccccc3)n2)c1,-165.6*
Cc1ccc(NC(=O)c2ccco2)cc1C,-102.9*
O=C(c1cc(COc2c(F)cccc2F)on1)N1CCC(c2ccccc2F)C1 (stereo unspecified),-125.3*
CCCCCc1ccc(-c2ccc(/C=C/C(=O)O)cc2)nc1,79.2
COc1ccc2oc(=N)c(C(=O)Nc3ccc(F)cc3)cc2c1,-97.0*
Cc1ccc2oc(=O)c(/C=C(\O)c3cccs3)nc2c1,-148.0*
O=C(Nc1ccc(F)cc1)NC1CCCCCCC1,-96.3*
COc1ccccc1-c1nc(-c2ccccn2)no1,76.5
COc1ccc(C(=O)Nc2nccs2)cc1[N+](=O)[O-],-73.6*
SMILES,aSyn UTR act
CC(C)c1ccc(NC(=S)NN2CCOCC2)cc1,-135.0*
CC(=O)c1c(C)nc(-c2ccc(Cl)cc2)nc1N=CN(C)C,-128.1*
c1ccc(OCCOc2ncnc3sccc23)cc1,-125.8*
Cc1c(/C=C/C(=O)c2ccccc2)cnn1C,-122.7*
Cc1nc(S(=O)(=O)N(C)c2ccccc2)c(C#N)c(C)c1Cl,-76.5*
COc1cc(/C=N/NC(=S)NC2CC3CC2C2C=CCC32)ccc1O (stereo unspecified),-116.1*
CC(C)N(Cc1nccn1C)C(=O)CCc1nnc(CCCc2ccccc2)o1,-119.9*
COC(=O)c1sc(NC(=O)c2ccco2)nc1C,-69.0*
COc1ccc(C(CC(=O)Nc2ccccn2)N2Cc3ccccc3C2=O)cc1 (stereo unspecified),-113.4*
Cc1ccc(NC(=O)c2cc3c(s2)CCCC3)cc1,-192.7*
CCCCCCNC(=O)Nc1ccccc1,-88.4*
C=CCn1c(NCc2ccc(N(C)C)cc2)nc2ccccc21,-63.4*
Nc1nc(CSc2ccccn2)nc(Nc2ccccc2)n1,-84.6*
O=C(NC1CCCCC1)C(c1cccnc1)N(C(=O)CCl)c1ccc(F)cc1 (stereo unspecified),-94.0*
O=C(Cn1nnc2ccccc2c1=O)NC1CCCCC1,-68.3*
Cc1cc(C)n2c(Br)c(CSc3nc4ccccc4s3)nc2n1,-79.2*
CCC1CCCCN1CCCNC(=O)c1ccc2nc(N3CCC(C)CC3)sc2c1 (stereo unspecified),-291.8*
Cc1cccc(NC(=O)Nc2ccc(C)cc2Br)c1,-78.9*
COc1ccc(F)cc1CN1CCN(c2ncnc3scc(-c4ccccc4)c23)CC1,98.1
O=C(c1ccc(F)cc1)N1CCC(c2ccccc2)C1 (stereo unspecified),-84.5*
O=C(N/N=C/c1ccc(Cl)cc1)c1ccc2c(c1)OCO2,-396.3*
Cc1cc(C)c(C(=O)CN2C(=O)NC3(CCCCCC3)C2=O)cc1C,-72.2*
COc1ccc(C(=O)/C=C/C(=O)N(CC(=O)NC2CCCCC2)Cc2ccc(F)cc2)c(O)c1,71.8
O=C(CSc1ccc(F)cc1)Nc1ccccc1Br,-74.5*
Cc1cc(/C=C2/SC(=O)N(CC(=O)N3CCOCC3)C2=O)c(C)n1-c1ccccc1F,-143.2*
SMILES,aSyn UTR act
CCOC(=O)Cc1cc(-c2ccc(O)cc2)nc2ccc3ccccc3c12,-80.4*
CC(=O)Nc1ccccc1/C=C/c1ccc2c(C)ccc(O)c2n1,-64.3*
NC(=O)c1c(NC(=S)Nc2ccccc2)sc2c1CCCC2,-67.1*
Cc1ccc(S(=O)(=O)c2nc(S(C)(=O)=O)sc2N2CCCCCC2)cc1,-113.0*
CCC(=O)NC(c1ccco1)c1cc(Cl)c2cccnc2c1O (stereo unspecified),99.8
O=C(/C=C/Nc1ccccc1C(=O)O)c1cccs1,-71.6*
NS(=O)(=O)c1ccc(N/C=C\C(=O)c2ccc(F)cc2)cc1,-118.4*
Cc1ccc(C(=O)Nc2nccs2)cc1,-124.0*
CC(=O)c1c(C)nc(-c2ccccc2)nc1N,-72.4*
N#CCSc1ccc2nc(-c3ccccc3)cn2n1,-103.7*
O=C(c1ccc(Br)s1)N1CCc2ccccc2C1,-65.1*
O=C(Oc1c(CN2CCOCC2)cc(Cl)c2cccnc12)c1cccs1,107.7
C/C(=N\NC(=O)c1ccc(Cn2cc(Br)cn2)o1)c1ccc(NC(=O)c2ccoc2C)cc1,-76.7*
